Laboratory results: PubChem BioAssay (NCATS)
Records with an inconclusive call do not appear. Active and inactive are the calls of the source. The call rests on the fitted dose curve; in most records, active means well fitted curve in the direction sought with a large enough effect; inconclusive means small, poorly fitted or top-dose-only effect, or another doubt; inactive means no such curve, though single readings can be large; an effect the other way counts as inactive or inconclusive.

Columns and labels:
CRL-7250 = normal cell line; experiment: Cytotoxic Profiling of Annotated Libraries Using Quantitative High-Throughput Screening (AID 1296008); conditions: Five cell lines viability, CellTiter-Glo ATP luminescence, 48-72 h; max response: active compounds read low; further: nearly all actives have a fitted effect of over 60% in size; on max response: on the % scale 0 is the no-effect control and ±100 the full control effect
How it was run: (§1)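 Cytotoxicity was measured as CellTiter-Glo ATP luminescence, read after 10 min at room temperature. Compound treatment of the cells lasted 48 or 72 hr at 37 degrees Celsius in a qHTS format.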

HEK293 = experiment: as above; conditions: Five cell lines viability, CellTiter-Glo ATP luminescence, 48-72 h; max response: active compounds read low
How it was run: as §1

HaCat [1] = experiment: as above; conditions: Five cell lines viability, CellTiter-Glo ATP luminescence, 48-72 h; max response: active compounds read low
How it was run: as §1

KB-3-1 = experiment: as above; conditions: Five cell lines viability, CellTiter-Glo ATP luminescence, 48-72 h; max response: active compounds read low
How it was run: as §1

NIH3T3 = experiment: as above; conditions: Five cell lines viability, CellTiter-Glo ATP luminescence, 48-72 h; max response: active compounds read low
How it was run: as §1

HACAT [2] = experiment: qHTS assay to identify novel small-molecules to repurpose for Merkel cell carcinoma treatment (AID 1296009); conditions: MCC and control cell lines, CellTiter-Glo viability, 72 h; at 44.8 µM (top of the series) unless noted; further: nearly all actives have a fitted effect of over 60% in size
How it was run: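 Cell viability measured by CellTiter-Glo following 72 hr compound treatment at 37 degree celsius, with NPC and MIPE libraries tested in 8- and 11-point concentration series.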

C33A = experiment: Primary qHTS to identify gynecologic anti-cancer compounds using libraries of approved drugs and bioactive compounds (AID 1345084); conditions: Gynecologic cancer cell panel viability, ATPlite luminescence, 48 h; series mostly up to 57.5 µM; further: on the % scale 0 is the no-effect control and ±100 the full control effect; nearly all actives have a fitted effect of over 55% in size
How it was run: (§2)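 Cell viability after 48 h drug treatment, ATPlite luminescence readout; five doses.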

CAOV3 = experiment: as above; conditions: Gynecologic cancer cell panel viability, ATPlite luminescence, 48 h; series mostly up to 57.5 µM
How it was run: as §2

CASKI = experiment: as above; conditions: Gynecologic cancer cell panel viability, ATPlite luminescence, 48 h; series mostly up to 57.5 µM
How it was run: as §2

Es-2 = experiment: as above; conditions: Gynecologic cancer cell panel viability, ATPlite luminescence, 48 h; series mostly up to 57.5 µM
How it was run: as §2

HeLa = experiment: as above; conditions: Gynecologic cancer cell panel viability, ATPlite luminescence, 48 h; series mostly up to 57.5 µM
How it was run: as §2

Hek293T = experiment: as above; conditions: Gynecologic cancer cell panel viability, ATPlite luminescence, 48 h, control line for the selectivity index; series mostly up to 57.5 µM
How it was run: as §2

JEG-3 = experiment: as above; conditions: Gynecologic cancer cell panel viability, ATPlite luminescence, 48 h; series mostly up to 57.5 µM
How it was run: as §2

OV90 = experiment: as above; conditions: Gynecologic cancer cell panel viability, ATPlite luminescence, 48 h; series mostly up to 57.5 µM
How it was run: as §2

COc1cc(O)cc(C)c1C(=O)OC1C(CO)OC(n2ccc(=O)[nH]c2=O)C1OC(C)=O (stereo not given)
inactive: outcome (CRL-7250) | max response (HEK293) 2.97% | outcome (HaCat [1]) | max response (KB-3-1) 8.59% | max response (NIH3T3) -1.67% | outcome (HACAT [2]) inactive [at 17.4 µM] | Potency (C33A) | Potency (CAOV3) | outcome (CASKI) | Potency (Es-2) | Potency (HeLa) | Potency (Hek293T) | Potency (JEG-3) | Potency (OV90)

CSC(=O)OCC1=C[C@@H]2OC(=O)C3=CO[C@@H](O[C@@H]4O[C@H](CO)[C@@H](O)[C@H](O)[C@H]4O)[C@H]1[C@@H]32
inactive: max response (CRL-7250) -1.2% | max response (HEK293) -0.187% | outcome (HaCat [1]) | outcome (KB-3-1) | max response (NIH3T3) 1.53% | outcome (HACAT [2]) inactive [at 17.4 µM] | Potency (C33A) | Potency (CAOV3) | outcome (CASKI) | Potency (Es-2) | Potency (HeLa) | Potency (Hek293T) | Potency (JEG-3) | Potency (OV90)

COc1ccnc2[nH]cc(C(=O)C(=O)N3CCN(C(=O)c4ccccc4)CC3C)c12 (stereo not given)
inactive: max response (CRL-7250) 0.507% | max response (HEK293) -0.0222% | outcome (HaCat [1]) | outcome (KB-3-1) | max response (NIH3T3) -4.76% | outcome (HACAT [2]) | Potency (C33A) | Potency (CAOV3) | outcome (CASKI) | Potency (Es-2) | Potency (HeLa) | Potency (Hek293T) | Potency (JEG-3) | Potency (OV90)

CC1(C)C2CC[C@]3(C)C(C(=O)C=C4[C@H]5C[C@@](C)(C(=O)O)CC[C@]5(C)CC[C@]43C)[C@@]2(C)CC[C@@H]1O (stereo not given in full)
inactive: outcome (CRL-7250) | max response (HEK293) -0.352% | outcome (HaCat [1]) | outcome (KB-3-1) | max response (NIH3T3) 2.21% | outcome (HACAT [2]) inactive [at 17.4 µM] | Potency (C33A) | Potency (CAOV3) | outcome (CASKI) | Potency (Es-2) | Potency (HeLa) | Potency (Hek293T) | Potency (JEG-3) | Potency (OV90)

C[C@@H]1O[C@@H](O[C@H]2[C@H](O)[C@@H](O)[C@H](OC[C@H]3O[C@@H](OC(=O)[C@]45CCC(C)(C)C[C@H]4C4=CCC6[C@@]7(C)C[C@@H](O)[C@H](O)[C@@](C)(CO)C7[C@H](O)C[C@@]6(C)[C@]4(C)CC5)[C@H](O)[C@@H](O)[C@@H]3O)O[C@@H]2CO)[C@H](O)[C@H](O)[C@H]1O (stereo not given in full)
inactive: outcome (CRL-7250) | max response (HEK293) -10.1% | outcome (HaCat [1]) | outcome (KB-3-1) | max response (NIH3T3) -2.14% | outcome (HACAT [2]) inactive [at 9.27 µM] | activity change, negative = cytotoxicity (C33A) 15% [at 11.6 µM] | activity change, negative = cytotoxicity (CAOV3) -8.06% [at 11.6 µM] | activity change, negative = cytotoxicity (CASKI) -1.59% [at 11.6 µM] | activity change, negative = cytotoxicity (Es-2) -1.56% [at 11.6 µM] | activity change, negative = cytotoxicity (HeLa) 13.5% [at 11.6 µM] | activity change, negative = cytotoxicity (Hek293T) -2.97% [at 11.6 µM] | activity change, negative = cytotoxicity (JEG-3) -6.46% [at 11.6 µM] | activity change, negative = cytotoxicity (OV90) -3.81% [at 11.6 µM]

CN1CCN(C2=Nc3ccccc3Nc3ccc(O)cc32)CC1
inactive: max response (CRL-7250) 2.24% | max response (HEK293) -1.86% | outcome (HaCat [1]) | outcome (KB-3-1) | max response (NIH3T3) 4.15% | outcome (HACAT [2]) | Potency (C33A) | Potency (CAOV3) | outcome (CASKI) | Potency (Es-2) | Potency (HeLa) | Potency (Hek293T) | Potency (JEG-3) | Potency (OV90)

CC(C)=C1CC2[C@](C)(CC[C@@H](OC(=O)C3(C)OC3C)[C@@]2(C)O)CC1=O (stereo not given in full)
inactive: outcome (CRL-7250) | max response (HEK293) 4.03% | outcome (HaCat [1]) | max response (KB-3-1) 6.8% | max response (NIH3T3) -3.35% | outcome (HACAT [2]) | Potency (C33A) | Potency (CAOV3) | outcome (CASKI) | Potency (Es-2) | Potency (HeLa) | Potency (Hek293T) | Potency (JEG-3) | Potency (OV90)

CC(=O)OC1CC(C(C)(C)O)OC2CCC3(C)OC4=C(C(=O)C=C5C(C)C(OC(C)=O)C6(C)C(C)OC546)C(O)C3C12C (stereo not given)
inactive: outcome (CRL-7250) | max response (HEK293) -23.5% | outcome (HaCat [1]) | max response (KB-3-1) 5.34% | max response (NIH3T3) 1.94% | outcome (HACAT [2]) inactive [at 17.4 µM] | Potency (C33A) | Potency (CAOV3) | outcome (CASKI) | Potency (Es-2) | Potency (HeLa) | Potency (Hek293T) | Potency (JEG-3) | Potency (OV90)

CC(C)=CC[C@H]1O[C@]2(O)C([C@H]3CCC4[C@@]5(C)CC[C@H](O[C@@H]6O[C@H](CO)[C@H](O)[C@H](O[C@@H]7O[C@H](CO)[C@@H](O)[C@H](O)[C@H]7O)[C@H]6O[C@@H]6O[C@@H](C)[C@H](O)[C@@H](O)[C@H]6O)C(C)(C)C5CC[C@@]4(C)[C@]3(C)[C@H]2O)[C@@]1(C)O (stereo not given in full)
inactive: max response (CRL-7250) 0.206% | max response (HEK293) 2.46% | outcome (HaCat [1]) | max response (KB-3-1) 9.9% | max response (NIH3T3) 0.989% | outcome (HACAT [2]) inactive [at 9.27 µM] | activity change, negative = cytotoxicity (C33A) 1.02% [at 11.6 µM] | activity change, negative = cytotoxicity (CAOV3) 7.68% [at 11.6 µM] | activity change, negative = cytotoxicity (CASKI) -0.575% [at 11.6 µM] | activity change, negative = cytotoxicity (Es-2) -1.48% [at 11.6 µM] | activity change, negative = cytotoxicity (HeLa) -4.09% [at 11.6 µM] | activity change, negative = cytotoxicity (Hek293T) 0.87% [at 11.6 µM] | activity change, negative = cytotoxicity (JEG-3) 13.4% [at 11.6 µM] | activity change, negative = cytotoxicity (OV90) -2.06% [at 11.6 µM]

C[C@@H]1O[C@@H](O[C@@H]2[C@@H](O)[C@H](O[C@@H]3[C@@H](O)[C@@H](O)[C@H](O[C@H]4[C@H](OC(=O)[C@]56CCC(C)(C)C[C@H]5C5=CCC7[C@@]8(C)C[C@H](O)[C@H](O[C@@H]9O[C@H](C(=O)O)[C@@H](O)[C@H](O)[C@H]9O)[C@@](C)(CO)C8[C@H](O)C[C@@]7(C)[C@]5(C)C[C@H]6O)O[C@@H](CO)[C@@H]4O)O[C@H]3C)OC[C@H]2O)[C@H](O)[C@H](O)[C@H]1O (stereo not given in full)
inactive: max response (CRL-7250) 0.0733% | max response (HEK293) 1.63% | outcome (HaCat [1]) | outcome (KB-3-1) | outcome (NIH3T3) | outcome (HACAT [2]) inactive [at 9.27 µM] | activity change, negative = cytotoxicity (C33A) 7.96% [at 6.55 µM] | activity change, negative = cytotoxicity (CAOV3) -1.08% [at 6.55 µM] | activity change, negative = cytotoxicity (CASKI) 4.5% [at 6.55 µM] | activity change, negative = cytotoxicity (Es-2) 7.92% [at 6.55 µM] | activity change, negative = cytotoxicity (HeLa) 5.7% [at 6.55 µM] | activity change, negative = cytotoxicity (Hek293T) 11.5% [at 6.55 µM] | activity change, negative = cytotoxicity (JEG-3) 3.64% [at 6.55 µM] | activity change, negative = cytotoxicity (OV90) 0.206% [at 6.55 µM]
